# Calls of active or inactive are those of the source. Unless noted, how the calls were made is not given here.
# Assays:
# [1] = tested on: Wnt5a (protein binding on small-molecule microarray); experiment: Wnt5a binders on small-molecule microarray, primary screen, biophysical, 635/667 nm fluorescence (AID 1142); conditions: 635 nm fluorescence, higher = more signal;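 further: fluorescence read at 667 nm with signal to noise per printed feature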
# [2] = cell viability in Huh7 cells, primary screen, cytotoxicity control for HCV replication inhibitor project, CellTiter-Glo luminescence, basal, 48 h (AID 1143); conditions: Huh7 HCV replicon, higher = more signal, called active from +8 up or from −8 down;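 further: Huh7 hepatoma cells carrying a hepatitis C replication reporter with no stimulus; test concentration not given here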
# [3] = P. aeruginosa biofilm formation inhibitors, primary screen, PAO1 strain, BacTiter-Glo luminescence, LB-PBS (AID 1144); conditions: 12 h, higher = more signal
# [4] = CREB reporter modulators without forskolin, primary screen, cell-based, PC12, CRE-LacZ reporter, unstimulated (AID 1145); conditions: no forskolin, luminescence, 4.5 h, higher = more signal, called active from +8 up or from −8 down
# [5] = CREB reporter modulators under forskolin, primary screen, cell-based, PC12, CRE-LacZ reporter, forskolin-stimulated (AID 1146); conditions: luminescence, 4.5 h, higher = more signal, called active from +8 up or from −8 down;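 further: PC12 cells with 6xCRE LacZ reporter stimulated by forskolin 10 µM; beta-galactosidase reporter signal reflecting CREB driven transcription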
# [6] = biological target: Streptavidin (Streptomyces avidinii) (UniProt P22629); experiment: streptavidin binders on small-molecule microarray, primary screen, artefact control for SMM compound annotation, biophysical, 635/667 nm fluorescence (AID 1147); conditions: streptavidin binding, higher = more signal;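 further: signal reflects streptavidin binding to arrayed compounds as a control protein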
# [7] = small-molecule binders of probe aInhba, primary screen, biochemical, small-molecule microarray, 635/667 nm fluorescence (AID 1148); conditions: higher = more signal;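 further: score merges 667nm spot fluorescence with signal-to-noise for antibody binding to printed compounds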
# Torsin-1A (Homo sapiens) [8] = biological target: Torsin-1A (Homo sapiens) (UniProt O14656); experiment: torsin A binders from cell lysate, primary screen, small-molecule microarray, wild-type, 635/667 nm (AID 1149); conditions: COS7 hTOR1A-WT lysate, 635 nm fluorescence, higher = more signal
# Torsin-1A (Homo sapiens) [9] = biological target: Torsin-1A (Homo sapiens) (UniProt O14656); experiment: small-molecule binders of mutant TOR1A in lysate, primary screen, cell lysate, small-molecule microarray, COS7 lysate, 635/667 nm fluorescence (AID 1150); conditions: COS7 hTOR1A mutant lysate, 635 nm fluorescence, higher = more signal;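 further: score pools 667 nm emission and signal to noise measuring lysate protein binding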
# [10] = tested on: Sonic hedgehog protein (Shh); experiment: small-molecule binders of Shh protein, primary screen, biochemical, small-molecule microarray, 635/667 nm fluorescence (AID 1151); conditions: small-molecule microarray binding, 635 nm fluorescence; higher = more signal;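 further: Shh protein binding to compounds spotted on small-molecule microarray slides; score combines spot fluorescence intensity with signal-to-noise across triplicate slides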
# [11] = E. coli DRC41 culture turbidity changes, primary screen, E. coli filamentation inducer project, strain DRC41, OD650, 48 h (AID 1152);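 further: E. coli MC1000 strain DRC41 lacking acrAB efflux pump and sulA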; conditions: E. coli DRC41 (acrAB sulA), higher = more signal, called active from +8 up or from −8 down
# [12] = small-molecule binders of probe aLefty1, primary screen, biochemical, small-molecule microarray, 635/667 nm fluorescence (AID 1153); conditions: higher = more signal;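 further: score merges spot fluorescence with signal-to-noise ratio from the scanned slide images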
# [13] = PSAC antagonists in infected red cells, primary screen, cell-based, P. falciparum Indochina, OD700, 1 h (AID 1154); conditions: P. falciparum Indochina infected RBC osmotic lysis, higher = more signal, called active from +8 up or from −8 down
# [14] = PSAC antagonists in infected red cells, primary screen, cell-based, P. falciparum Indochina, OD700, 2 h (AID 1155);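 further: lysis reports solute entry through the parasite surface anion channel PSAC; channel blockers reduce lysis of infected cells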; conditions: P. falciparum Indochina infected erythrocytes, osmotic lysis OD700; higher = more signal, called active from +8 up or from −8 down
# [15] = osmotic lysis modulators in infected erythrocytes, primary screen, PSAC antagonist project, cell-based, P. falciparum Indochina, OD700, 3 h (AID 1156); conditions: higher = more signal, called active from +8 up or from −8 down
# [16] = PSAC antagonists in infected red cells, primary screen, cell-based, P. falciparum Indochina, OD700, 18 h (AID 1157); conditions: P. falciparum Indochina infected erythrocytes, osmotic lysis OD700, 18 h; higher = more signal, called active from +8 up or from −8 down
# [17] = modulators of S6 phosphorylation in cells, primary screen, cell-based, A549, cytoblot, luminescence, serum-stimulated (AID 1158); conditions: A549 phospho-S6 cytoblot, 5 h, higher = more signal;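 further: serum-stimulated A549 lung adenocarcinoma cells; signal is phosphorylated S6 detected by cytoblot immunostaining with HRP secondary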
# [18] = biological target: NADPH oxidase 2 (Homo sapiens) (UniProt P04839); experiment: NOX2-dependent H2O2 signal modulators, primary screen, NOX inhibitor project, cell-based, HEK293-NOX2, PMA-stimulated, Amplex Red fluorescence (AID 1159); conditions: 45 min, higher = more signal, called active from +8 up or from −8 down; further: test concentration not given here
# [19] = biological target: NADPH oxidase 4 (Homo sapiens) (UniProt Q9NPH5); experiment: NOX4-dependent H2O2 signal modulators, primary screen, NOX inhibitor project, cell-based, HEK293-NOX4, tetracycline-induced, Amplex Red fluorescence (AID 1160); conditions: 45 min, higher = more signal, called active from +8 up or from −8 down
# [20] = biological target: NADPH oxidase 5 (Homo sapiens) (UniProt Q96PH1); experiment: NOX5-dependent H2O2 signal modulators, primary screen, NOX inhibitor project, cell-based, HEK293-NOX5, Amplex Red fluorescence (AID 1161); conditions: HEK293-NOX5, ionomycin, 45 min, higher = more signal
# Sequence of NADPH oxidase 5 (Homo sapiens) (Q96PH1 whole entry, looked up): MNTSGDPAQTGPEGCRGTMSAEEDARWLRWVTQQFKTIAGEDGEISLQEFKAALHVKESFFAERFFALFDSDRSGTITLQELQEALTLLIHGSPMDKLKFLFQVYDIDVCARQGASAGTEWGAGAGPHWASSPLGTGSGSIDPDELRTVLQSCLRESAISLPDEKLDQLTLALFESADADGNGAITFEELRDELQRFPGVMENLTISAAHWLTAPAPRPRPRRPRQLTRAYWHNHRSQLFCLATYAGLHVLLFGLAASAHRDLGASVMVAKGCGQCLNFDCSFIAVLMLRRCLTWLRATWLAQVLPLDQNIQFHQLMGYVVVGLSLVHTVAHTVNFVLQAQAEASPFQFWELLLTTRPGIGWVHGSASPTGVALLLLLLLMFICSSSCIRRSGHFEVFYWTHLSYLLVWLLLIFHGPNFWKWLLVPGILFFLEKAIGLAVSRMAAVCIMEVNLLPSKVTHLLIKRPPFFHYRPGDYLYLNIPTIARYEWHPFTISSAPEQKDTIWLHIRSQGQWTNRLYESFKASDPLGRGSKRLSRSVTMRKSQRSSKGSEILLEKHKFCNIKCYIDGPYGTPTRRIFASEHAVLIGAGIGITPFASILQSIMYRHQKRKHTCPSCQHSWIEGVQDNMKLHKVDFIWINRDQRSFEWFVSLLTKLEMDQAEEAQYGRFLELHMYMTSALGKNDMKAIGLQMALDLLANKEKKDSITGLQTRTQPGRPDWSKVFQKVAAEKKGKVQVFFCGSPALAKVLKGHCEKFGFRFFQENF
# Sequence of NADPH oxidase 4 (Homo sapiens) (Q9NPH5 whole entry, looked up): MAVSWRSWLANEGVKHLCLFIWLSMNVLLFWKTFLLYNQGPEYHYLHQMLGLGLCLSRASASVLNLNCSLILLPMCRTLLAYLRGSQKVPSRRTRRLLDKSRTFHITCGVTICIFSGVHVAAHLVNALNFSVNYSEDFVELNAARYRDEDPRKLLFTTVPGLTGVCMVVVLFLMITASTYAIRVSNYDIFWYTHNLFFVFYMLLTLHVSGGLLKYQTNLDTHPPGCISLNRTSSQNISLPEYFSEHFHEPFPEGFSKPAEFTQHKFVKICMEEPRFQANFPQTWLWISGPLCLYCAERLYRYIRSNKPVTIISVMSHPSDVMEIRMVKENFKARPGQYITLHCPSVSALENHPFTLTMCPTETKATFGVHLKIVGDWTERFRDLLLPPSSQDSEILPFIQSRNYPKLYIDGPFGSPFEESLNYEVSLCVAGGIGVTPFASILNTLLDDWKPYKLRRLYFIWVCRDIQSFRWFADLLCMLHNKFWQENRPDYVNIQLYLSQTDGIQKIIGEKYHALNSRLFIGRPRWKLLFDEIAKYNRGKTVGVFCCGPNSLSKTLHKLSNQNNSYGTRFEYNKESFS
# Sequence of NADPH oxidase 2 (Homo sapiens) (P04839 whole entry, looked up): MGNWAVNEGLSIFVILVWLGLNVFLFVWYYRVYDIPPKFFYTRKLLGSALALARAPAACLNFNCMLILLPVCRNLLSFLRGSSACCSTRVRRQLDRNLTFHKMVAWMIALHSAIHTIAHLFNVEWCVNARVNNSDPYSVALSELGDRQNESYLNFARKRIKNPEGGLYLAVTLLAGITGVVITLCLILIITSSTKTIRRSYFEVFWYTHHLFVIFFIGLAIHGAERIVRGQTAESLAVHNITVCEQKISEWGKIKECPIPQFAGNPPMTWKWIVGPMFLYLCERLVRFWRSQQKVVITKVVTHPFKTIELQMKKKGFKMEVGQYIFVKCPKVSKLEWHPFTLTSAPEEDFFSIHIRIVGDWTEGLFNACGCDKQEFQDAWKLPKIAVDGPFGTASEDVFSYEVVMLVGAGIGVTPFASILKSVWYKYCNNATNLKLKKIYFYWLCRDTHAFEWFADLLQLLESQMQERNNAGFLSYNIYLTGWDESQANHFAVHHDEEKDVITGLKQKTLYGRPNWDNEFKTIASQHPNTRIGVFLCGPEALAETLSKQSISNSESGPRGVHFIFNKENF
# Sequence of Streptavidin (Streptomyces avidinii) (P22629 whole entry, looked up): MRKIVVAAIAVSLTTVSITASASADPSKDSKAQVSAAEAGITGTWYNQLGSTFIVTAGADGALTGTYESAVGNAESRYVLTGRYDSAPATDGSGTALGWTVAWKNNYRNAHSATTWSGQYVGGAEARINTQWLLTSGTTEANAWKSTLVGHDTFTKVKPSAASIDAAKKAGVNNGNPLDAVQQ
# Sequence of Torsin-1A (Homo sapiens) (O14656 whole entry, looked up): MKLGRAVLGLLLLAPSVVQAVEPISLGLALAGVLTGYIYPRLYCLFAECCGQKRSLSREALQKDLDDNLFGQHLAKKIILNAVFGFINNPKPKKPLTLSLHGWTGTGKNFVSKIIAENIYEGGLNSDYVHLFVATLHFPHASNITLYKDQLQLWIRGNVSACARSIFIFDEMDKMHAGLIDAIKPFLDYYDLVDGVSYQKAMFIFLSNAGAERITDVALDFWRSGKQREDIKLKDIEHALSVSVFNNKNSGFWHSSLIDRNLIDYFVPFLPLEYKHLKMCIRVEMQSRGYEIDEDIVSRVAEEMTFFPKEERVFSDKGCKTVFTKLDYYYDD
Compound,composite z-score [1],z-score [2],z-score [3],z-score [4],z-score [5],composite z-score [6],composite z-score [7],composite z-score (Torsin-1A (Homo sapiens) [8]),composite z-score (Torsin-1A (Homo sapiens) [9]),composite z-score [10],z-score [11],composite z-score [12],z-score [13],z-score [14],z-score [15],z-score [16],z-score [17],z-score [18],z-score [19],z-score [20]
COCCOC(=O)N1C(=O)[C@@]2(c3cc(C#CCCO)ccc31)[C@H](c1ccc(O)cc1)N1[C@H](c3ccccc3)[C@H](c3ccccc3)OC(=O)[C@H]1[C@@H]2C(=O)N1CCCCCCC1,0.799,-0.883 (inactive),-0.569 (inactive),0.568 (inactive),-0.268 (inactive),0.825,0.62,0.705,0.667,1.65,-0.275 (inactive),1.6,0.139 (inactive),-0.178 (inactive),-0.599 (inactive),0.0501 (inactive),-0.451,1.17 (inactive),0.131 (inactive),1.38
CC1(C)C(=O)C(c2ccccc2)=C2CN3C(=O)N(CCc4ccccc4)C(=O)C3(Cc3ccccc3)C=C21 (stereo not given),0.114,-1.13 (inactive),-0.741 (inactive),0.576 (inactive),0.15 (inactive),0.982,0.134,0.736,-0.244,-1.07,-1.23 (inactive),0.647,2.06 (inactive),0.541 (inactive),0.483 (inactive),0.861 (inactive),-0.196,-0.147 (inactive),0.405 (inactive),-1.62
COC(=O)[C@@]1(Cc2ccc(OC)cc2)[C@H]2c3cc(C(=O)N4CCCC4)n(CCc4ccccn4)c3C[C@H]2CN1C(=O)c1ccccc1,-0.249,-0.784 (inactive),-0.304 (inactive),0.201 (inactive),0.404 (inactive),0.698,-0.0332,-0.166,1.1,0.429,-1.76 (inactive),0.496,1.15 (inactive),0.453 (inactive),0.924 (inactive),0.518 (inactive),0.958,0.48 (inactive),-2.11 (inactive),-3.82
COCCOC(=O)N1C(=O)[C@@]2(c3cc(C#CC4(O)CCCCCC4)ccc31)[C@H](c1ccc(O)cc1)N1[C@H](c3ccccc3)[C@H](c3ccccc3)OC(=O)[C@H]1[C@@H]2C(=O)N1CCc2cc(OC)c(OC)cc2C1,-0.445,-2.45 (inactive),-1.73 (inactive),-1.7 (inactive),-0.805 (inactive),-1.33,-0.176,-0.576,-0.0551,-0.649,1.23 (inactive),-0.0099,-0.0535 (inactive),0.49 (inactive),0.44 (inactive),0.286 (inactive),0.0108,-0.0758 (inactive),0.139 (inactive),0.979
Cc1ccc([C@H]2C(C(=O)O)=C[C@@H](C(C)C)N2S(=O)(=O)c2ccc(C)cc2)cc1,-0.167,0.0491 (inactive),0.633 (inactive),-0.424 (inactive),1.01 (inactive),0.946,0.0173,-0.165,0.28,-0.542,-1.01 (inactive),0.121,0.297 (inactive),0.711 (inactive),-0.539 (inactive),0.734 (inactive),-0.365,0.79 (inactive),-1.06 (inactive),-0.32
CN(C)CCCC[C@@H]1NC(=O)[C@@H]2C[C@H](C(=O)NCc3ccc(F)cc3)[C@H](c3cccc(OCCO)c3)N2C1=O,0.584,-0.267 (inactive),-0.824 (inactive),0.423 (inactive),-1.18 (inactive),-0.0899,0.374,1.27,1.12,2.06,-0.179 (inactive),0.19,5.87 (inactive),0.995 (inactive),-1.39 (inactive),0.546 (inactive),0.612,1.85 (inactive),1.37 (inactive),1.55
CC1CC/C=C\[C@H]2OC34C=CCN(c5ccc6ccccc6c5)C(=O)[C@H]3N(CCCCCO)C(=O)[C@@H]4C2C(=O)O1 (stereo not given in full),-1.12,0.385 (inactive),0.669 (inactive),0.333 (inactive),-0.233 (inactive),-1.72,-0.233,-1.03,-1.19,-1.18,-0.557 (inactive),-0.427,0.157 (inactive),0.222 (inactive),-0.0324 (inactive),0.0382 (inactive),0.455,0.718 (inactive),-0.265 (inactive),1.7
CN(C)CCCN1C(=O)[C@@]2(c3ccc([N+](=O)[O-])cc3)CC(=O)N(C3CCCCC3)[C@@H]2c2ccc(CO)cc21,0.131,-1.79 (inactive),-1.09 (inactive),-0.464 (inactive),-0.477 (inactive),0.161,-0.101,-0.954,-0.288,-0.93,0.493 (inactive),0.412,-0.275 (inactive),-0.249 (inactive),-1.12 (inactive),-1.73 (inactive),0.759,-0.209 (inactive),0.632 (inactive),0.56
[N-]=[N+]=NCc1ccccc1[C@H]1OC(c2ccc(OCCCO)cc2)=N[C@@]1(Cc1ccccc1)C(=O)NCC(O)CO (stereo not given in full),0.11,-2.11 (inactive),-0.737 (inactive),0.96 (inactive),0.452 (inactive),0.496,0.296,0.379,0.894,-0.76,-0.112 (inactive),1.61,25.4 (active),12.1 (active),1.87 (inactive),1.67 (inactive),-0.09,0.046 (inactive),0.497 (inactive),-0.796
[N-]=[N+]=Nc1ccccc1[C@@H]1OC(c2ccc(OCCCO)cc2)=N[C@]1(CCS(=O)(=O)c1ccccc1)C(=O)O,0.301,-0.781 (inactive),1.08 (inactive),0.0594 (inactive),-0.0642 (inactive),1.04,0.0559,0.164,0.719,0.848,0.604 (inactive),0.568,28.8 (active),24.4 (active),0.971 (inactive),4.63 (inactive),-0.067,-2.5 (inactive),-0.0168 (inactive),0.778
